Records with an inconclusive call do not appear. Active and inactive are the calls of the source. Calls come from the whole dose curve; as a rule, active = well fitted curve in the direction sought with a large enough effect; inconclusive = small, poorly fitted or top-dose-only effect, or another doubt; inactive = no such curve, though single readings can be large; an effect the other way counts as inactive or inconclusive.

The first assay in a line: qHTS of pediatric cancer cell lines to identify multiple opportunities for drug repurposing: Confirmatory screen for TC32 cells (AID 1347118). For activity change, negative = cytotoxicity: % is set by controls: 0 for no effect and ±100 for the full control effect.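 Note: cells exposed to compound for 48 h before the read; nearly all actives have a fitted effect of over 65% in size.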 Note: potency is the fitted concentration of half-maximal effect. The settings on record: TC32 Ewing sarcoma cells viability qHTS; series mostly up to 45.9 µM; activity change, negative = cytotoxicity: at the top concentration. An outline of the steps:
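TC32 cells, 500-1,000/well in growth medium, compound-treated 48 h at 37 °C; viability from CellTiter-Glo luminescence. Primary screen: MIPE 11-point (0.78 nM–46 µM final), NPC 8-point (0.59 nM–46 µM final); confirmatory at 11-point dilutions.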
For `CNC(=O)Nc1ccc(-c2nc(N3CC4CCC(C3)O4)c3cnn(C4CCC5(CC4)OCCO5)c3n2)cc1`, the Potency is 0.369 µM (active).

For `CS(=O)(=O)N1CCc2c(-c3cnc(N)nc3)nc(N3CCOCC3)nc21`, the Potency is 1.85 µM (active).

For the compound `COc1cc2ncnc(Nc3cccc(Br)c3)c2cc1OC`, the Potency was 9.27 µM (active).

Turning to `COc1cc(OC)c(C=CS(=O)(=O)Cc2ccc(OC)c(NCC(=O)O)c2)c(OC)c1`, the Potency was 0.208 µM (active).

For `CN(CC(=O)N(Cc1ccc(C2CCCCC2)cc1)c1ccc(C(=O)O)c(O)c1)S(=O)(=O)c1c(F)c(F)c(F)c(F)c1F`, the Potency was 26.1 µM (active).

Take `Cn1cc(-c2cnn3c(N)c(Br)c([C@H]4CCCNC4)nc23)cn1`: the Potency is 5.85 µM (active).

Consider `NS(=O)(=O)OC[C@@H]1C[C@@H](n2ccc3c(N[C@H]4CCc5ccccc54)ncnc32)C[C@H]1O`, for which the “activity change, negative = cytotoxicity” value was -29.2% (inactive).

A further assay is described as follows: qHTS of pediatric cancer cell lines to identify multiple opportunities for drug repurposing: Confirmatory screen for MG 63 (6-TG R) cells (AID 1347119).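 For activity change, negative = cytotoxicity: plate controls were DMSO neutral control for no effect and bortezomib for full effect.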 Note: nearly all actives have a fitted effect of over 55% in size. Note: potency is the fitted concentration of half-maximal effect. The settings on record: MG-63 (6-TG resistant) osteosarcoma viability; series mostly up to 45.9 µM; activity change, negative = cytotoxicity: at the top concentration. In a few lines: (§1)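 Viability after 48 h compound treatment at 37C, 500-1,000 cells/well, read as ATP luminescence with CellTiter-Glo. Primary screens used 11-point (MIPE, 0.78 nM-46 µM) or 8-point (NPC, 0.59 nM-46 µM) final concentrations; follow-up screens used 11-point dilutions.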
As to `CNC(=O)Nc1ccc(-c2nc(N3CC4CCC(C3)O4)c3cnn(C4CCC5(CC4)OCCO5)c3n2)cc1`, the Potency was 0.0329 µM (active).

With `CS(=O)(=O)N1CCc2c(-c3cnc(N)nc3)nc(N3CCOCC3)nc21`, the Potency was 0.585 µM (active).

Turning to `COc1cc(OC)c(C=CS(=O)(=O)Cc2ccc(OC)c(NCC(=O)O)c2)c(OC)c1`, the Potency is 0.208 µM (active).

Turning to `CN(CC(=O)N(Cc1ccc(C2CCCCC2)cc1)c1ccc(C(=O)O)c(O)c1)S(=O)(=O)c1c(F)c(F)c(F)c(F)c1F`, the Potency was 20.8 µM (active).

With `CC(=O)O[C@@]12CO[C@H]1C[C@H](O)[C@@]1(C)C(=O)[C@H](O)C3=C(C)[C@@H](OC(=O)C(O)[C@@H](NC(=O)OC(C)(C)C)c4ccccc4)C[C@@](O)([C@@H](OC(=O)c4ccccc4)[C@@H]21)C3(C)C` (stereo partly specified), the Potency is 0.0074 µM (active).

For the compound `NS(=O)(=O)OC[C@@H]1C[C@@H](n2ccc3c(N[C@H]4CCc5ccccc54)ncnc32)C[C@H]1O`, the “activity change, negative = cytotoxicity” value was -59.8% (inactive).

The next assay in a line: qHTS of pediatric cancer cell lines to identify multiple opportunities for drug repurposing: Confirmatory screen for control Hh wild type fibroblast cells (AID 1347121).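 Note: plate controls were DMSO for no effect and bortezomib for full effect; nearly all actives have a fitted effect of over 70% in size.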 The settings on record: viability qHTS; series mostly up to 45.9 µM; activity, negative = cytotoxic: at the top concentration. In a few lines:
as §1
`COc1cc2ncnc(Nc3cccc(Br)c3)c2cc1OC`: the “activity, negative = cytotoxic” value was -2.53% (inactive).

For `COc1cc(OC)c(C=CS(=O)(=O)Cc2ccc(OC)c(NCC(=O)O)c2)c(OC)c1`, the “activity, negative = cytotoxic” value is -6.48% (inactive).

In the case of `CN(CC(=O)N(Cc1ccc(C2CCCCC2)cc1)c1ccc(C(=O)O)c(O)c1)S(=O)(=O)c1c(F)c(F)c(F)c(F)c1F`, the “activity, negative = cytotoxic” value is 2.33% (inactive).

`CC(=O)O[C@@]12CO[C@H]1C[C@H](O)[C@@]1(C)C(=O)[C@H](O)C3=C(C)[C@@H](OC(=O)C(O)[C@@H](NC(=O)OC(C)(C)C)c4ccccc4)C[C@@](O)([C@@H](OC(=O)c4ccccc4)[C@@H]21)C3(C)C` (stereo partly specified): the “activity, negative = cytotoxic” value was -4.48% (inactive).

For `Cn1cc(-c2cnn3c(N)c(Br)c([C@H]4CCCNC4)nc23)cn1`, the “activity, negative = cytotoxic” value is -13.5% (inactive).

As for `COC(=O)C1C2CC3c4[nH]c5cc(OC)ccc5c4CCN3CC2CC(OC(=O)c2cc(OC)c(OC)c(OC)c2)C1OC` (stereo unspecified), the “activity, negative = cytotoxic” value was -8% (inactive).

With `N#Cc1c(C2CCNCC2)cc(-c2c(O)cccc2OCC2CC2)nc1N`, the “activity, negative = cytotoxic” value was -3.32% (inactive).

For `NS(=O)(=O)OC[C@@H]1C[C@@H](n2ccc3c(N[C@H]4CCc5ccccc54)ncnc32)C[C@H]1O`, the “activity, negative = cytotoxic” value was 3.7% (inactive).
